From PubChem BioAssay
Most compounds without a hit are left out; they make up all but 3.7% or so of the library.
HepG2 viability: kills HepG2 cells in TGF-b inhibitor counter-screen; HepG2 CAGA-GFP viability, ATP luminescence, 18 h; Potency, µM (top dose mostly 46.1 µM), for the others: top-dose activity change, negative = cytotoxicity, most hits filed as cytotoxic; 410,000 compounds, 0.76% hits
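HepG2 CAGA-GFP cells (1000/well, DMEM with 1% FBS) received compound, then TGF-beta at 500 pg/mL final, and were incubated 18 hours at 37 degrees C. Viability was read by CellTiter-Glo luminescence. Media-only wells were set as complete cell-killing and DMSO as no toxicity.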
ATXN viability: viability counter-screen for ATXN expression inhibitors; AID 651635; 400,000 compounds, 0.49% hits; S2 cells (HEK-293 line with an ATXN2-luciferase reporter) viability, CellTiter-Fluor protease fluorescence, 24 h; Potency, µM (titrated, usually from 56.7 µM), most hits filed as cytotoxic; note: nearly all actives have a fitted effect of over 40% in size
ATXN2 expr inh: inhibitors of ATXN2 expression; Potency, µM (titrated, usually from 57 µM), without a hit: top-dose activity change, negative = inhibition, actives largely listed as inhibitors; HEK-293 ATXN2-luciferase reporter, luminescence, 24 h; 360,000 compounds, 0.72% hits; note: % is set by controls: 0 for no effect and ±100 for the full control effect; nearly all actives have a fitted effect of over 55% in size
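qHTS (up to 57 uM final) was run with 24 h compound exposure of reporter cells at 37 °C. Each well was multiplexed: SteadyGlo luminescence measured ATXN2-luciferase expression after a fluorogenic Gly-Phe-AFC viability readout (25 uM final).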
GLP1R inv ag: GLP-1 receptor (human) inverse agonism | P43220 | HEK293 GLP-1R CRE-luciferase, luminescence, 24 h; GLP-1R form is constitutively active | Potency, µM (highest dose often 38.3 µM), for inactives: at the highest dose activity change, negative = inhibition, most hits filed as inhibitors | 410,000 compounds, 1.6% hits | AID 624417; note: % is set by controls: 0 for no effect and ±100 for the full control effect; nearly all actives have a fitted effect of over 55% in size
Target sequence (P43220 whole entry, looked up): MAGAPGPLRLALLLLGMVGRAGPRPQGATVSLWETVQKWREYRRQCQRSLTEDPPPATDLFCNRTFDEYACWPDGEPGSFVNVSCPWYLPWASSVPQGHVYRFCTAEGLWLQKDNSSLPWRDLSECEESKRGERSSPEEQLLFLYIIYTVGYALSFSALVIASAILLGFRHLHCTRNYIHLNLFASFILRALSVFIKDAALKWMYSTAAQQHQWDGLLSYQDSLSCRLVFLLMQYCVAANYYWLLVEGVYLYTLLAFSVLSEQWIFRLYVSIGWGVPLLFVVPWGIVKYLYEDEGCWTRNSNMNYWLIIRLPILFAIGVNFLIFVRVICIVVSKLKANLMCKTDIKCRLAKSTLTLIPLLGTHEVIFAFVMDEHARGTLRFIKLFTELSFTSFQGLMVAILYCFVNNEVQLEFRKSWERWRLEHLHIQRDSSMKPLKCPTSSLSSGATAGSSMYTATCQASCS
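Readout was luciferase luminescence, measured 12 min after detection reagent at room temperature. Beforehand, GLP-1R reporter HEK293 cells had sat 12 h, then received compounds for 24 hr at 37 deg C.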
GLP1R ag: activates the human GLP-1 receptor; P43220; HEK293 GLP-1R CRE-luciferase, luminescence, 4-6 h; cells express a hypersensitive GLP-1R form; Potency, µM (doses to about 45.6 µM), for inactives: top-dose activation, actives largely listed as activators; 380,000 compounds, 0.007% hits; AID 624172; note: % of control where 0% means no effect
TGFb inhibitor: TGF-b pathway inhibition. 410,000 compounds, 1.2% hits. AID 588855. Potency, µM (doses to about 46.1 µM), for inactives: at the top dose activity, negative = inhibition, usual class: inhibitors. HepG2 CAGA-GFP TGF-b/SMAD3 reporter, GFP fluorescence, 18 h; TGF-beta stimulated, 500 pg/mL final; note: % is set by controls: 0 for no effect and ±100 for the full control effect; nearly all actives have a fitted effect of over 65% in size
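Inhibition was scored as loss of TGF-beta-induced (500 pg/mL final, 18 hours, 37 degrees C) GFP in HEPG2 cells carrying a CAGA-GFP reporter, in DMEM with 1% FBS. Well GFP was summed per cell; Activity was normalised to unstimulated and stimulated DMSO wells, then concentration-response fitting.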
* marks the source's active call; other numbers are inactive results; i = inactive; ? = inconclusive; · = no result given; ! = not active in a repeat. Calls come from the whole dose curve; as a rule, active = well fitted curve in the direction sought with a large enough effect; inconclusive = small, poorly fitted or top-dose-only effect, or another doubt; inactive = no such curve, though single readings can be large; an effect the other way counts as inactive or inconclusive. Potency is the fitted concentration of half-maximal effect.

SMILES	HepG2 viability	ATXN viability	ATXN2 expr inh	GLP1R inv ag	GLP1R ag	TGFb inhibitor
Cc1cccc(N(CC(=O)Nc2ccc(Br)cc2)S(C)(=O)=O)c1C	-43%	?	0%	?	·	?
CC(C)CN1CC(=O)N2C(c3ccccc3)c3[nH]c4ccccc4c3C[C@H]2C1=O (stereo partly drawn)	-32%	i	0%	10µM*	3%	-21%
CCOC(=O)c1ccc(NC(=O)Cn2nc(SC)c(S(=O)(=O)c3ccc(Cl)cc3)c2N)cc1	-34%	?	?	?	-7%	5µM*
CN[C@@H](C)C(=O)N[C@H]1CCCC[C@H]2CC[C@@H](C(=O)N[C@@H](c3ccccc3)c3cn(CCCCc4ccc(CCCCn5cc([C@@H](NC(=O)[C@@H]6CC[C@@H]7CCCC[C@H](NC(=O)[C@H](C)NC)C(=O)N76)c6ccccc6)nn5)cc4)nn3)N2C1=O	·	·	-3%	·	·	·
CCCCCC(=O)N1C[C@H](O)[C@@H](n2cc(-c3ccc(F)cc3)nn2)C[C@@H]1c1ccc(OC)cc1	-40%	?	?	11µM*	5%	?
COc1ccc(NS(=O)(=O)c2ccc(-c3cnc(C4CC4)o3)cc2)cc1OC	-22%	i	·	?	12%	-31%
COc1ccc(NC(=O)COC(=O)c2c3c(nc4ccccc24)CCCC3)cc1Cl	-4%	?	-18%	3.5µM*	-5%	?
CCCCCCN1C[C@H](O)[C@@H](n2cc(-c3ccc(F)cc3)nn2)C[C@@H]1c1ccc(Cl)cc1	-40%	?	?	?	-4%	?
C[C@@H]1CCCCO[C@@H](CN(C)CC2CCCCC2)[C@@H](C)CN([C@H](C)CO)C(=O)c2cc(NS(=O)(=O)c3ccc(Cl)cc3)ccc2O1	-119%	·	?	10µM*	20%	?
COc1ccc2sc(-c3ccc(N(C)C)cc3)c(C#CC(C)(C)O)c2c1	-27%	·	8%	1%	25%	-24%
CCC(C)[C@H]1COCCS(=O)(=O)N1Cc1ccc(Cl)cc1Cl (stereo partly drawn)	-32%	i	-9%	-5%	13%	10µM*!
COc1cccc(CNC(=O)c2c(OC)cc(=O)n3c2CCN(C(=O)c2ccccc2Cl)CC3)c1	·	i	·	·	·	·
Cc1cccc(NC(=O)CSc2nc(=O)n(Cc3cccnc3)c3c2CCC3)c1	-33%	i	-15%	6%	·	18µM*
CC(C)C(N)c1csc(Nc2cc(Oc3ccccc3)ncn2)n1 (stereo not drawn)	-16%	?	-13%	?	-8%	-16%
CCN1CCN(C(=O)CS(=O)(=O)Cc2nc(-c3cccc(OC)c3)oc2C)CC1	8%	i	4%	-7%	-3%	4%
CC(=O)Nc1cccc(Oc2ncnc3scc(-c4ccc(C)cc4)c23)c1	-27%	32µM*	?	?	12%	?
CCCC(C)NC(=O)c1nc(-c2ccccc2)n(-c2ccccc2)n1 (stereo not drawn)	0%	i	28%	8.9µM*	24%	13%
Nc1c(Cl)cnn(-c2ccccc2)c1=O	52%	i	-16%	15%	8%	0%
COc1ccc(C(=O)NCCN2Cc3ccccc3OC(c3ccsc3)C2)c(OC)n1 (stereo not drawn)	·	i	·	·	·	·
CC(=O)CCc1ccc(OCC(O)CNCCOc2ccc(C)cc2)cc1 (stereo not drawn)	-1%	i	-22%	?	0%	21%
Cn1ccnc1SCc1cn2cc(Br)ccc2n1	12%	i	?	4.5µM*	-21%	52%
Cc1cccc2sc(NNC(=O)c3ccc(S(=O)(=O)N4CCc5ccccc5C4)cc3)nc12	-34%	?	?	?	0%	11µM*
NS(=O)(=O)c1ccc(NC(=O)CN2CCN(c3ccc(F)cc3)CC2)cc1	-6%	i	-2%	2%	·	-4%
CCOc1cc(/C=C2\SC(=S)N(N3CCOCC3)C2=O)ccc1O	-11%	i	·	-8%	-6%	-7%
